Several values for one entry are separate records, joined by “and”; a condition that tells them apart may be missing. Equal values may be shown once. In all, about 18,000 compounds went through this assay and about 1,200 (6.7%) were called active. Where a call stands in place of a potency, no number is given. Inconclusive results (about 16%) are left out. The call rests on the fitted dose curve; tested in HEK293 cells. This excerpt belongs to a sample that is enriched for actives.
assay: qHTS for Inhibitors of binding or entry into cells for Marburg Virus; settings: Marburg virus pseudotype entry/binding inhibition, cell-based; series mostly up to 49.2 µM
Potency means the concentration at half of the fitted maximal effect.

SMILES | activity change, negative = inhibition | Potency
CC1(OC(=O)C2CCCC2)C(=O)C=C2C=C(c3ccc(C#N)cc3)OC=C2C1=O (configuration not stated) | inactive | 
CCCNC(=O)CC1OC(C2CCCCC2)Cc2ccccc21 (configuration not stated) | -26.1% [at 8.59 µM] (inactive) | 
CCCCCCCC/C=C\CCCCCCCC(=O)NCC(=O)O | inactive | 
O=c1cc(-c2ccc(O)cc2)oc2c(-c3cc(-c4cc(=O)c5c(O)cc(O)cc5o4)ccc3O)c(O)ccc12 | inactive | 
COc1ccc2c(c1)O[C@@H](c1ccc3c(c1)OCO3)[C@H](OC(=O)NCCc1ccc(OC)c(OC)c1)C2=O | inactive | 
O=S1(=O)CC(N2CCN(CCO)CC2)CN1C1CCCC1 (configuration not stated) | inactive | 
CCCN(CCc1ccccc1)C1CCc2c(O)cccc2C1 (configuration not stated) |  | 35.5 µM (active)
CCOC(=O)CCN1C(=O)[C@@H]2[C@H]3[C@H](O)[C@H](O)CC(=NOCC(C)C)[C@@H]3CC[C@H]2C1=O | -10.9% [at 8.59 µM] (inactive) | 
COC(=O)[C@@]1(C=C[C@@H](C)[C@H](OC)c2ccccc2Br)[C@@H]2Oc3ccccc3[C@@H]21 | 4.01% [at 8.59 µM] (inactive) | 
CC(C)C(NS(=O)(=O)c1ccc(-c2ccc(Br)cc2)cc1)C(=O)O (configuration not stated) | inactive | 
COc1ccc2nccc(C(=O)O)c2c1 | inactive | 
COc1ccc([C@@H](NC(=O)C(F)(F)F)C2CCCC=C2c2ccccc2)cc1OC (some centres not stated) | 2.89% [at 8.59 µM] (inactive) | 
COc1ccc(C[C@H](N)C(=O)N[C@@H]2[C@H](O)[C@H](n3cnc4c(N(C)C)ncnc43)O[C@@H]2CO)cc1 |  | 2.24 µM (active)
C=CCC(C)(O)c1ccco1 (configuration not stated) | inactive | 
CCOC(=O)Cn1c(=O)sc2cccc(Cl)c21 | inactive | 
O=S1(=O)CCSCCN1Cc1ccccc1F | inactive | 
Nc1ncnc2c1ncn2C1CC(O)C(CO)O1 (configuration not stated) | inactive | 
Brc1ccc(C2=NCCC(c3ccccc3)O2)cc1 (configuration not stated) | inactive | 
CN1CCC(n2cnc(-c3ccc(F)cc3)c2-c2ccnc(N)n2)CC1 |  | 17.7 µM (active)
C[C@H]1[C@H](c2ccccc2)Oc2cc(Br)ccc2S(=O)(=O)N1Cc1cccc(F)c1 | inactive | 
COc1ccccc1-c1ccnc(-n2ncc(C(=O)NCCc3ccncc3)c2C)n1 | inactive | 
CC(C)(C)OC(=O)NCCCC1=CC2=CC(=O)C(C)(OC(=O)c3ccco3)C(=O)C2=CO1 (configuration not stated) | inactive | 
O=c1c(CN2CCOc3ccc(CN4CCC(Oc5cccnc5)CC4)cc3C2)coc2ccccc12 |  | 11.2 µM (active)
C[C@H]1Cc2c(COc3ccccc3)nc3c(c2CO1)CN(C(=O)Nc1cccc(C#N)c1)CC3 | 2.49% [at 8.59 µM] (inactive) and 20.7% [at 8.59 µM] (inactive) | 
Cc1ccccc1-c1ccc(C(=O)O)s1 | inactive | 

SMILES | activity change, negative = inhibition | Potency
O=C(C(=O)N1CCOc2ccc(CN3CCN(Cc4ccccn4)CC3)cc2C1)c1ccccc1 | inactive | 
COC(=O)C=C[C@H]1c2ccccc2[C@@H](OC)[C@@H]1C | 16.3% [at 8.59 µM] (inactive) and -4.37% [at 8.59 µM] (inactive) | 
CC1C(=O)N(Cc2cn(Cc3ccco3)nn2)CCS(=O)(=O)N1Cc1ccc(-c2cccc(CO)c2)cc1 (configuration not stated) | inactive | 
C[C@H](CCC(=O)NCC(=O)O)[C@H]1CC[C@H]2[C@H]3[C@@H](C[C@@H](O)[C@]12C)[C@]1(C)CC[C@H](O)C[C@@H]1C[C@@H]3O | 7.66% [at 17.8 µM] (inactive) | 
CCCCC/C=C\C/C=C\C/C=C\CCCCCCC(N)=O | inactive | 
CCCCC[C@H](O)/C=C/[C@@H]1[C@@H](CC(=O)CCC(=O)O)[C@@H](O)C[C@H]1O | inactive | 
CCC(C)(C)N=C(NC#N)Nc1cccnc1 | inactive | 
CC[C@H]1CN2CCc3cc(OC)c(OC)cc3[C@@H]2C[C@@H]1C[C@H]1NCCc2cc(OC)c(OC)cc21 |  | 0.398 µM (active)
O=C1C=C(c2ccccc2)CCC1 | inactive | 
C=C(C)C(=O)c1ccc(F)cc1 | inactive | 
Cc1cc2oc(=O)cc(CN(C)Cc3ccccc3)c2cc1Cl | inactive | 
COc1cccc([C@@H]2Oc3ccc(OC)cc3C(=O)[C@@H]2OC(=O)Nc2cc(OC)c(OC)c(OC)c2)c1 | 12.9% [at 8.59 µM] (inactive) | 
CCOC(=O)[C@@]12C3[C@@H](CCN3C(=O)N[C@@H]1c1ccccc1)[C@@H]2C (some centres not stated) | -11.3% [at 8.59 µM] (inactive) | 
COc1ccc2c(c1)O[C@@H](c1ccc3c(c1)OCO3)[C@H](OC(=O)NCc1ccco1)C2=O | inactive | 
CCOC(=O)CN1C(=O)N[C@@H](c2ccc(Br)cc2)C(C(C)=O)=C1C | inactive | 
N#Cc1ccc2c(c1)C[C@]1(CCCCN3C(=O)c4ccccc4C3=O)OC3=C(C(=O)OC4(CCCCC4)C3)[C@H]2O1 | 9.87% [at 8.59 µM] (inactive) | 
Cc1c(S(=O)(=O)O)oc2c1C(=O)C(=O)c1c-2ccc2c1CCCC2(C)C | inactive | 
C=C(C)C1CC=C(C)C(O)C1 (configuration not stated) | inactive | 
CC(Nc1oc(-c2ccccc2)nc1-c1ccccc1)c1ccccc1 (configuration not stated) | inactive | 
CCOC(=O)CN1C(=O)NC(c2cccs2)C(C(=O)OC)=C1C (configuration not stated) | -16.9% [at 8.59 µM] (inactive) | 
COCC(=O)Nc1cc(C(=O)N2CCCC(c3ccccc3)CC2)c2c(c1)nc(-c1ccncc1)n2C (configuration not stated) | inactive | 
COc1ccc2[nH]cc(CCNc3ncnc4ccc(-c5ccccc5CN(C)C)cc34)c2c1 |  | 10 µM (active)
N#Cc1cccc(CS(=O)(=O)c2nnnn2-c2cc(C(F)(F)F)cc(C(F)(F)F)c2)c1 | inactive | 
Cc1cc2c(nc1C)CCCCN2C[C@H](C)ON=C1[C@H]2CCn3c(=O)n(-c4ccccc4)c(=O)n3[C@@H]2[C@H](O)[C@@H]2O[C@H]12 | 26% [at 8.59 µM] (inactive) | 
c1ccc(CN2CCN(Cc3ccc4c(c3)CN(Cc3c[nH]c5ccccc35)CCO4)CC2)nc1 |  | 10 µM (active)

SMILES | activity change, negative = inhibition | Potency
CCCCOCC1CN(CCCC)S(=O)(=O)c2c(Oc3ccc(F)cc3)cccc2O1 (configuration not stated) | inactive | 
O=C(O)C1CCN(c2ncnc3ccc(-c4ccccc4C(F)(F)F)cc23)CC1 |  | 112 µM (active)
NC[C@@H]1O[C@H](O[C@@H]2[C@H](O[C@@H]3O[C@H](CO)[C@@H](COC[C@H]4O[C@@H](CN)[C@@H](O)[C@@H](O)[C@@H]4N)[C@@H]3O)[C@@H](O)[C@@H](N)C[C@H]2N)[C@@H](N)[C@H](O)[C@@H]1O | inactive | 
COC(=O)CC=C[C@@H](C)[C@H](NC(=O)OCC(Cl)(Cl)Cl)c1ccccc1 | 0.224% [at 8.59 µM] (inactive) | 
COc1ccc(-c2c(C)cc3oc(=O)cc(-c4ccccc4)c3c2C)cc1F | inactive | 
CC(C)=CCCC(C)=CCN1C(=O)[C@]2(O[C@H](C)CC3=CCCC32)c2c(Br)cccc21 (some centres not stated) | 10.2% [at 8.59 µM] (inactive) | 
O=C(O)CCCc1ccccc1 | inactive | 
COc1ccc2c(c1)CO[C@H]([C@H](O)CBr)[C@H]2C=Cc1ccccc1 | -15.4% [at 8.59 µM] (inactive) | 
CCCCC/C=C\C/C=C\C/C=C\CCCCC(=O)NCC(=O)O | inactive | 
CCCN(C/C=C\I)[C@@H]1CCc2cccc(O)c2C1 |  | 25.1 µM (active)
NNc1nnc(Cc2ccncc2)c2ccccc12 |  | 11.2 µM (active)
COC(=O)[C@@H]1CC2=CC(=O)CC[C@]2(C)[C@@]23O[C@@H]2C[C@@]2(C)[C@@H](CC[C@@]24CCC(=O)O4)[C@H]13 | inactive | 
CC(C)(Cc1c[nH]c2ccc(Cl)cc12)NCCOc1ccccc1OCC1CC1 |  | 11.2 µM (active) and 8.91 µM (active)
COCCN1C(=O)N[C@@H](c2ccccc2)C(C(=O)OC)=C1C | inactive | 
COc1ccc([C@]23Cc4ccccc4[C@H](O2)c2c(c4ccc(OC)cc4oc2=O)O3)cc1 | -9.62% [at 8.59 µM] (inactive) | 
CO/N=C(\C(=O)N[C@@H]1C(=O)N2C(C(=O)O)=C(C[N+]3(C)CCCC3)CS[C@H]12)c1csc(N)n1 | inactive | 
Cc1cnc(C)c(-c2cc(F)c3c(c2)CC(CNC(=O)c2cccc(Cn4cccn4)c2)O3)n1 (configuration not stated) | inactive | 
O=C(Nc1cc(C(=O)Nc2ccc(S(=O)(=O)O)cc2)cc(C(=O)Nc2ccc(S(=O)(=O)O)cc2)c1)Nc1cc(C(=O)Nc2ccc(S(=O)(=O)O)cc2)cc(C(=O)Nc2ccc(S(=O)(=O)O)cc2)c1 | inactive | 
Clc1ccc(C(Cn2ccnc2)OCc2ccsc2Cl)c(Cl)c1 (configuration not stated) | inactive | 
CCOC(=O)C1=C(C(=O)OCC)C(C(=O)OCC)N(S(=O)(=O)C(F)(F)F)c2ccccc21 (configuration not stated) | inactive | 
COc1cccc([C@H](O)Cn2cc(-c3ccc(CON=C(C)C)cc3)nn2)c1 | 7.92% [at 8.59 µM] (inactive) | 
CNCC[C@H](Oc1ccc(C(F)(F)F)cc1)c1ccccc1 |  | 3.98 µM (active) and 8.91 µM (active)
CCN1C(=NCc2cc(OC)c(OC)c(OC)c2)NC(c2cccc(C(F)(F)F)c2)C(C(=O)OC)=C1C (configuration not stated) | 12.8% [at 8.59 µM] (inactive) | 
COCCNc1ncnc2ccc(-c3ccccc3CN(C)C)cc12 | inactive | 
CCOC(=O)C1C/C(=C\C(C)=O)c2cccc(C(F)(F)F)c2O1 (configuration not stated) | inactive | 

SMILES | activity change, negative = inhibition | Potency
Cc1ccc(-c2ccc(C(=O)N3CCc4nnc(CNC(=O)c5ccccc5)n4CC3)cc2)cc1 | inactive | 
CC(C)(C)Nc1oc(-c2ccccc2)nc1C=Cc1ccccc1 | 3.65% [at 8.59 µM] (inactive) | 
CCCN(C/C=C/I)C1CCc2ccc(O)cc2C1 (configuration not stated) | inactive | 
O=S(O)S(=O)(=O)O | inactive | 
C=CCOC(=O)NC(c1ccc(F)c(F)c1)C(C(=O)COC)C(=O)OC (configuration not stated) | inactive | 
COC(=O)C/C=C/[C@@H](C)[C@H](NC(=O)OCC(Cl)(Cl)Cl)c1ccccc1 | inactive | 
C=CCCN(Cc1ccccc1)S(=O)(=O)c1ccccc1Br | inactive | 
COC(=O)CC=C[C@@H](C)[C@H](NC(=O)OCC(Cl)(Cl)Cl)c1ccc2ccccc2c1 | -17.9% [at 8.59 µM] (inactive) | 
CC[C@]1(O)C(=O)OCc2c1cc1n(c2=O)Cc2cc3ccccc3nc2-1 |  | 2.82 µM (active)
CC(C)[C@H]1COCCS(=O)(=O)N1Cc1ccccc1-c1cccc2c1sc1ccccc12 | inactive | 
COc1cc2c(cc1OC)[C@@H]1O[C@](CCCCN3C(=O)c4ccccc4C3=O)(C2)Oc2c1c(=O)oc1ccc(F)cc21 | 2.42% [at 8.59 µM] (inactive) | 
COCCN1C(=O)N[C@@H](CCc2ccccc2)[C@H](C(C)=O)[C@H]1C | -2.21% [at 8.59 µM] (inactive) | 
O=C(Nc1cccc(C(=O)N2CCCC2)c1)c1ccccc1 | inactive | 
CC[N+](C)(CC)CCC[n+]1c(-c2ccccc2)c2cc(N)ccc2c2ccc(N)cc21 |  | 7.08 µM (active) and 2.82 µM (active)
Oc1ccc(-c2c(-c3ccccc3)nn3c(C(F)(F)F)cc(C(F)(F)F)nc23)cc1 | inactive | 
C[C@H]1CCC[C@@]2(C)CCCC[C@]12O | inactive | 
COc1cccc([C@@H]2Oc3ccc(Br)cc3C(=O)[C@H]2OC(=O)NCCc2ccc(OC)c(OC)c2)c1 | inactive | 
CN1CCC[C@@H]1CCO[C@](C)(c1ccccc1)c1ccc(Cl)cc1 |  | 14.1 µM (active) and 28.2 µM (active)
CC1(C)O[C@@H](C(O)(c2ccccc2)c2ccccc2)[C@H](C(O)(c2ccccc2)c2ccccc2)O1 | -19% [at 8.59 µM] (inactive) | 
C=CCOC(=O)C(=C)C | inactive | 
Cc1cc2oc(=O)cc(-c3ccccc3)c2c(C)c1-c1ccc(OC(F)(F)F)cc1 | inactive | 
COc1cc2c(c(OC)c1OC)CC(C)=C(C)CC2NC(=O)C(F)(F)F (configuration not stated) | -9.07% [at 8.59 µM] (inactive) | 
